# In PubChem BioAssay (NCI):
# Compounds without any hit were thinned out: in the full panel of roughly 79,000, 15% have a hit. A number with no mark means an inactive call. The source made the active and inactive calls. No stated cut-off is given here; in the data, active means growth inhibition above about 70%; inactive means the rest.
# Experiments:
# [1] = NCI Yeast Anticancer Drug Screen. Data for the rad50 strain (AID 155);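 further: 0% = growth of vehicle-only cultures of the same strain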; details: S. cerevisiae rad50 strain growth inhibition, hits give high values
# Method in brief: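 Relative growth inhibition (compound vs vehicle) was measured in yeast with a defined repair-gene alteration.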
# [2] = NCI Yeast Anticancer Drug Screen. Data for the mec2-1 strain (AID 157); details: S. cerevisiae mec2-1 strain, hits give high values
# Method in brief: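 Strain: mec2-1 (DNA repair/cell cycle alteration). Compound exposure, then growth measured; inhibition expressed relative to vehicle.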
# [3] = NCI Yeast Anticancer Drug Screen. Data for the sgs1 mgt1 strain (AID 161);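 further: 0% = growth of cultures given vehicle only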; details: S. cerevisiae sgs1 mgt1 strain, hits give high values
# Method in brief: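 Read-out: growth inhibition vs vehicle controls. Cells: mutant yeast strain deficient in DNA damage repair.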
# [4] = NCI Yeast Anticancer Drug Screen. Data for the bub3 strain (AID 167); details: S. cerevisiae bub3 mutant strain, hits give high values
# Method in brief: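 Screening used yeast with an engineered genetic alteration affecting cell cycle control. Compound-exposed cultures were compared with vehicle cultures, and reduced growth was taken as inhibition.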
# [5] = NCI Yeast Anticancer Drug Screen. Data for the mlh1 rad18 strain (AID 175); details: S. cerevisiae mlh1 rad18 strain growth inhibition, hits give high values
# Method in brief: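 Read-out is yeast growth inhibition, calculated against vehicle-only controls. The compound was applied to a strain engineered with DNA damage repair alterations.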
# [6] = NCI Yeast Anticancer Drug Screen. Data for the cln2 rad14 strain (AID 165);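 further: 0% = growth equal to vehicle treated cultures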; details: S. cerevisiae cln2 rad14 strain, hits give high values
# Method in brief: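 Compounds are applied to the cln2 rad14 yeast strain, and growth is then compared with that of vehicle-treated cultures to give inhibition.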
# [7] = at 5.0 µM (retest, dose inferred, filed as 0.5)
# [8] = at 50.0 µM (retest, dose inferred, filed as 5.0)
SMILES,"growth inhibition [1, 7]","growth inhibition [1, 8]",growth inhibition ([1]; at 50.0 µM),"growth inhibition [2, 7]","growth inhibition [2, 8]",growth inhibition ([2]; at 50.0 µM),"growth inhibition [3, 7]","growth inhibition [3, 8]",growth inhibition ([3]; at 50.0 µM),"growth inhibition [4, 7]","growth inhibition [4, 8]",growth inhibition ([4]; at 50.0 µM),"growth inhibition [5, 7]","growth inhibition [5, 8]",growth inhibition ([5]; at 50.0 µM),"growth inhibition [6, 7]","growth inhibition [6, 8]",growth inhibition ([6]; at 50.0 µM)
CC(=O)OCC1OC(OC(C)=O)C(On2nnc3c(-c4ccccc4)c(C)nn32)C(OC(C)=O)C1OC(C)=O (configuration not stated),0%,54%,61.5%,-1%,71% (active),35.8%,2%,76% (active),47.8%,-1%,59%,16.1%,-3%,58%,36.2%,,,
Cn1cc(NC(=O)c2cc(NC(=O)CCCCCCCCC(=O)Nc3cc(C(=O)Nc4cc(C(=O)NCCC(N)N)n(C)c4)n(C)c3)cn2C)cc1C(=O)NCCC(=N)N,83% (active),98% (active),89.8% (active),87% (active),98% (active),90.8% (active),80% (active),99% (active),91.5% (active),86% (active),98% (active),91.5% (active),88% (active),97% (active),90% (active),,,
O=Nc1ccccc1N=O,48%,99% (active),99.5% (active),30%,99% (active),99.4% (active),,,,80% (active),99% (active),99.3% (active),91% (active),99% (active),99.4% (active),36%,97% (active),98.3% (active)
Cc1c2c(c(C)c3ccncc13)S(=O)(=O)c1ccccc1-2,88% (active),87% (active),94.3% (active),52%,69%,36.2%,38%,65%,55.3%,41%,33%,55%,75% (active),85% (active),79.9% (active),,,
CCOC(=O)c1c(C)[nH]c(C(c2ccccc2)c2[nH]c(C)c(C(=O)OCC)c2C)c1C,-2%,65%,44%,-4%,64%,43.4%,,,,-5%,80% (active),46.2%,5%,74% (active),48.8%,0%,86% (active),75.2% (active)
O=C(O)c1ccccc1Cc1ccc2c(c1)Cc1ccccc1-2,2%,76% (active),62.5%,-5%,67%,66.3%,6%,89% (active),63.5%,-6%,68%,50.4%,14%,80% (active),79.2% (active),,,
CC1CC(c2ccccc2)CC(C)N1c1ccc2ccccc2c1 (configuration not stated),9%,82% (active),77.8% (active),13%,74% (active),69.3%,1%,,77% (active),0%,65%,93.7% (active),2%,84% (active),93.3% (active),5%,61%,36.4%
CC(=O)OCC1(O)OCC(OC(C)=O)C(OC(C)=O)C1OC(C)=O (configuration not stated),18%,-21%,12.2%,-15%,-20%,-2.6%,-4%,9%,12.6%,6%,-25%,7.9%,-4%,-14%,12.9%,,,
C[C-](O)O.O/C(=C\[C-](O)c1ccccc1)c1ccccc1.O/C(=C\[C-](O)c1ccccc1)c1ccccc1.[Nd+3] (configuration not stated),36%,36%,90.1% (active),36%,36%,92.7% (active),42%,42%,93.3% (active),,,,30%,30%,85.9% (active),21%,21%,88.7% (active)
CC(=O)Oc1c(Cl)cc(Cl)cc1C(c1cc(Cl)cc(Cl)c1OC(C)=O)C(Cl)(Cl)Cl,6%,31%,90.8% (active),2%,25%,98.3% (active),-1%,-5%,83.9% (active),-3%,20%,98.3% (active),-2%,23%,95.5% (active),,,
CCOC(=O)N1CCN(c2cc(C)nc3cc(OC)ccc23)CC1,4%,-4%,21.1%,-1%,1%,5.9%,0%,-5%,17.6%,3%,1%,59.5%,0%,-7%,38.9%,-1%,-5%,
O=C(O/N=C1/CCCC/C1=C\c1ccccc1)c1ccccc1,24%,86% (active),76.2% (active),17%,95% (active),88.3% (active),51%,94% (active),85.8% (active),,,,19%,82% (active),81.7% (active),47%,97% (active),87% (active)
CC(C)C(OC(=O)c1ccc(NCc2cc(O)ccc2O)cc1)C(C)C,21%,97% (active),89.5% (active),23%,99% (active),92% (active),35%,99% (active),90.6% (active),,,,27%,99% (active),86% (active),21%,99% (active),88% (active)
Cc1ccc(/C=C2\CCCc3ccccc3C2=O)cc1,0%,7%,51.3%,7%,23%,7.9%,8%,33%,55.8%,,,,7%,23%,55.1%,-11%,-11%,11.3%
Cc1c[n+](=O)c2ccccc2n1[O-],-21%,10%,2.6%,-14%,-16%,-16.6%,,,,13%,-11%,-10.6%,-11%,-6%,-0.1%,8%,1%,70.8% (active)
CC(C)CCCCCCCCCCCCC(=O)NCC(=O)NC1C(C)OC(Nc2ncnc3nc[nH]c23)C(O)C1O (configuration not stated),22%,22%,29.1%,54%,32%,9.55%,43%,45%,34.5%,58%,23%,77.1% (active),52%,35%,19.4%,5%,10%,2.2%
O=C=Nc1ccccc1-c1ccc([N+](=O)[O-])cc1Cl,-1%,20%,73.2% (active),32%,62%,37.6%,8%,44%,21.9%,,,,40%,62%,84.2% (active),-5%,-2%,68.8%
CCCCCCCCCCCC(=O)N1CCCC1,-1%,99% (active),99.4% (active),-10%,100% (active),99.5% (active),3%,40%,96.8% (active),-3%,99% (active),99.5% (active),7%,99% (active),99.5% (active),,,
Cc1ccc(-c2c(C#N)c(-c3ccccc3)n(NS(=O)(=O)c3ccc(C)cc3)c(=O)c2C#N)cc1,26%,73% (active),73.5% (active),28%,67%,79.1% (active),35%,70% (active),81% (active),51%,70% (active),81.7% (active),34%,72% (active),77.2% (active),52%,68%,80.8% (active)
C=CC(=O)NC(=O)Nc1ccc(Cl)cc1,18%,97% (active),98% (active),32%,98% (active),98.2% (active),27%,99% (active),98.9% (active),,,,25%,99% (active),98.7% (active),10%,98% (active),97.5% (active)
CC(=O)ON=C1C=CC(=C(C#N)c2ccccc2)C=C1,44%,99% (active),97.2% (active),41%,100% (active),99.1% (active),,,,72% (active),100% (active),66.3%,49%,99% (active),99.5% (active),88% (active),100% (active),98.2% (active)
CCOc1c(Br)cc(Br)cc1/C=N/NS(=O)(=O)c1ccc(C)cc1,41%,90% (active),75.7% (active),,,,,,,45%,85% (active),72.2% (active),48%,91% (active),75% (active),30%,87% (active),82.6% (active)
